SENP7 inh = SENP7 protease inhibition. recombinant SENP7, Z-RLRGG-aminoluciferin luminescence, 40 min. inhibition, % at 5 µM. 1.5% of 330,000 active;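 active means inhibition above about 50% at the single test dose, limit read from the data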;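 further: plate controls were DMSO with enzyme for no effect and no enzyme buffer wells for full effect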
TRAIL sens C8 = sensitizes caspase-8 expressing cells to TRAIL; NB7+C8 cells + TRAIL, ATPlite viability luminescence; inhibition (viability loss, TRAIL sensitization), % at 10 µM; 1% of 360,000 active;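 active means compounds causing at least 50% loss of cell viability in the single-dose screen, relative to plate controls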
SENP8 block-1 = inhibitors of human SENP8 protease; Q96LD8; purified SENP8, Z-RLRGG-aminoluciferin cleavage, luminescence; inhibition, % at 10 µM; 1.2% of 330,000 active; AID 2540; in the data active means inhibition above about 50%
Target sequence (Q96LD8 whole entry, looked up): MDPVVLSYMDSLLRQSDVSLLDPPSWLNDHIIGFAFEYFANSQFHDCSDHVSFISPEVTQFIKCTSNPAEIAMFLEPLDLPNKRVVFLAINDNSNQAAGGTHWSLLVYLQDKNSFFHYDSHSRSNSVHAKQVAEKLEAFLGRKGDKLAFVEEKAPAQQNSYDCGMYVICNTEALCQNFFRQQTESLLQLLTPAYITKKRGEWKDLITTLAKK
SENP6 inh = inhibitors of human SENP6 protease. Recombinant SENP6 catalytic domain, aminoluciferin luminescence. Q9GZR1. inhibition, % at 10 µM. 1.8% of 330,000 active;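 active means inhibition above about 50% at the single tested dose, limit read from the data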;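 further: plate controls were DMSO wells with enzyme for no effect and DMSO wells lacking enzyme for full effect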
SENP8 block-2 = SENP8 (human) protease inhibition. recombinant SENP8, Nedd8 substrate fluorescence. AID 602440. Q96LD8. inhibition, % at 20 µM. 0.64% of 360,000 active; in the data active means inhibition mostly above about 40%, no sharp cut-off; inactive means mostly below about 27%
PPC-1+TRAIL kill = compounds killing PPC-1 cancer cells with TRAIL present (potentiator screen, no TRAIL-free arm). cell killing (% activity), % at 4 µM or 5 µM. 0.41% of 220,000 active. PPC-1 cells + TRAIL, ATPLite viability luminescence;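 active means cell killing above 50% in the first pass at 4 µM, then a duplicate retest at 5 µM averaging 50% or more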;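 further: plate controls were cells with TRAIL plus DMSO for no effect and medium-only wells lacking cells for full effect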
SENP8 confirm = human SENP8 inhibition, confirmed; shares compounds with SENP7 inh; Recombinant SENP8, Z-RLRGG-aminoluciferin luminescence, 60 min; inhibition, % at 12.5 µM; 40% of 6,200 active;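 active means mean inhibition across replicates above about 50%, limit read from the data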
SENP6 confirm = human SENP6 inhibition, confirmed; AID 488915; recombinant SENP6, Z-RLRGG-aminoluciferin luminescence; inhibition, % at 12.5 µM; 58% of 6,200 active; shares compounds with SENP7 inh
SENP7 conf = human SENP7 inhibition, confirmed; shares compounds with SENP7 inh; recombinant SENP7, Z-RLRGG-aminoluciferin luminescence, 40 min; inhibition, % at 12.5 µM; 69% of 6,200 active
Casp3 select = selectivity test for SENP inhibitors: human caspase-3 inhibition; shares compounds with SENP7 inh; purified caspase-3, Z-DEVD-aminoluciferin luminescence, 60 min; inhibition, % at 12.5 µM; 60% of 6,200 active; AID 488918;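 active means mean inhibition above about 50%, limit read from the data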;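 further: plate controls were enzyme with DMSO for no effect and wells without caspase-3 for full effect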
Target sequence (P42574 28-227 limits assumed): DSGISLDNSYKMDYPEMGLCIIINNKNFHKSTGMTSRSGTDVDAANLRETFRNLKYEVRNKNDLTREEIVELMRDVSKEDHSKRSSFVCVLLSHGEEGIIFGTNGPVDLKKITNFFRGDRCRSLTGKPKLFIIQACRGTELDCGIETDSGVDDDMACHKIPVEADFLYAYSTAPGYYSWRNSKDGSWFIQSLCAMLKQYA
Luc interf = interferes with luciferase luminescence in SENP counter-screen; Pre-incubated SENP8/Z-RLRGG-aminoluciferin, luciferase luminescence interference; inhibition, % at 12.5 µM; AID 488919; shares compounds with SENP7 inh; 39% of 6,200 active;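 active means mean inhibition above about 50% when retested at one dose, limit read from the data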;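 further: plate controls were DMSO wells with completed reaction for no effect and substrate without enzyme for full effect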
* marks the source's active call; other numbers are inactive results. Only some compounds are listed: those with a hit (about 3% of all), similar ones and a draw of the others.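 How the source made its calls, unless noted: active means mean inhibition above about 50% in the one-dose retest (limit read from the data); inactive means the rest.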

`Cc1cccc(/C(N)=N/OC(=O)CCC2CCCCC2)c1` gave SENP7 inh 32, TRAIL sens C8 -3, SENP8 block-1 -4, SENP6 inh 83*, SENP8 block-2 11, PPC-1+TRAIL kill 11, SENP8 confirm 67*, SENP6 confirm 90*, SENP7 conf 98*, Casp3 select 86* and Luc interf 83*.
CCc1cccc2c(C(=O)COC(=O)c3ccccc3)c[nH]c12 was read as SENP7 inh 53*, TRAIL sens C8 8, SENP8 block-1 25, SENP6 inh 60*, SENP8 block-2 18, PPC-1+TRAIL kill 22, SENP8 confirm 7, SENP6 confirm 5, SENP7 conf 73*, Casp3 select 23 and Luc interf 46.
C/C(=N\NC(=O)c1ccc(Br)cc1)c1ccccc1 was read as SENP7 inh 36, TRAIL sens C8 45, SENP8 block-1 38, SENP6 inh 70*, SENP8 block-2 20, PPC-1+TRAIL kill 14, SENP8 confirm 24, SENP6 confirm 55*, SENP7 conf 36, Casp3 select 48 and Luc interf 21.
For COc1ccccc1C(=O)Nc1nnc(S(=O)(=O)N2CCN(c3ccc(F)cc3)CC2)s1 the results were SENP7 inh 1, TRAIL sens C8 -2, SENP8 block-1 -9, SENP6 inh -8 and SENP8 block-2 7.
O=C(NCCc1ccccc1)c1ccc2c(c1)OCO2 was read as SENP7 inh 57*, TRAIL sens C8 71*, SENP8 block-1 30, SENP6 inh 57*, SENP8 block-2 16, SENP8 confirm 52*, SENP6 confirm 48, SENP7 conf 82*, Casp3 select 78* and Luc interf 57*.
`S=c1nccc(-c2ccc3c(c2)CCO3)[nH]1` gave SENP7 inh 6, TRAIL sens C8 5, SENP8 block-1 2, SENP6 inh -1, SENP8 block-2 -31 and PPC-1+TRAIL kill 17.
Screening O=C(Nc1ncccc1O)c1cc2ccccc2o1 returned SENP7 inh 68*, TRAIL sens C8 27, SENP8 block-1 31, SENP6 inh 67*, SENP8 block-2 -31, SENP8 confirm 63*, SENP6 confirm 63*, SENP7 conf 85*, Casp3 select 87* and Luc interf 68*.
CCc1ccc(NSc2ccccc2[N+](=O)[O-])cc1 was read as SENP7 inh 56*, TRAIL sens C8 14, SENP8 block-1 2, SENP6 inh -15, SENP8 block-2 26, PPC-1+TRAIL kill 6, SENP8 confirm 7, SENP6 confirm 8, SENP7 conf -7, Casp3 select 0 and Luc interf 1.
For Cc1ccccc1-c1cc2nc(-c3ccc([N+](=O)[O-])cc3)cc(=O)n2[nH]1 the results were SENP7 inh 9, TRAIL sens C8 0, SENP8 block-1 -1, SENP6 inh 18, SENP8 block-2 -5 and PPC-1+TRAIL kill 11.
COc1ccc(-c2cc(=O)c3ccccc3o2)cc1 was read as SENP7 inh 43, TRAIL sens C8 32, SENP8 block-1 37, SENP6 inh 43, SENP8 block-2 -194 and PPC-1+TRAIL kill -3.
Cn1cccc1C(=O)OCc1cc(Cl)cc2c1OCOC2 was read as SENP7 inh 51*, TRAIL sens C8 -20, SENP8 block-1 45, SENP6 inh 75*, SENP8 block-2 10, PPC-1+TRAIL kill 3, SENP8 confirm 70*, SENP6 confirm 72*, SENP7 conf 90*, Casp3 select 47 and Luc interf 65*.
